Source: PubChem
LGR2 antag: inhibitors of bursicon-induced LGR2 CRE-luciferase signal, primary screen, cell-based, HEK293, CRE-luciferase reporter, bursicon stimulation; AID 720647, 2013; 0.35% of 380,000 active; inhibition, % at 9.99 µM; Drosophila bursicon receptor LGR2 (rickets); bursicon-stimulated, 4 h;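 active means drop in luminescence signal, shown as inhibition above about 50% in the replicate tests, limit read from the data, passing the limit was not always enough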;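 further: agonist challenge used bursicon conditioned medium at about half maximal strength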
EBV LMP1 NFkB: EBV LMP1-driven NF-kappaB luciferase reporter inhibitors, primary screen, cell-based, luminescence, single point | AID 504558, 2011 | LMP1-induced NF-kappaB luciferase reporter cells | 0.69% of 350,000 active | inhibition, % at 12.5 µM; in the data active means inhibition above about 41%;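 further: 0% = neutral control wells and 100% = reference inhibitor control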
PAX8 inh HTS: inhibitors of PAX8-driven TPO luciferase reporter, primary screen, RMG-I cells, single concentration | SteadyGlo, 24 h | inhibition, % at 12.6 µM | 1.2% of 360,000 active;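 active means mean replicate inhibition at least 60% with every replicate also reaching 60%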;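 further: luciferase light reporting Pax8 driven TPO promoter activity; plate controls were median of neutral control wells for no effect and mitoxantrone controls for full effect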
Shn3 3UTR inh: reduction of Shn3 3'UTR firefly luciferase signal, primary screen, Schnurri-3 inhibitor project, cell-based, Clone20 osteoblasts, set 2. Clone20 osteoblast Shn3 3'UTR firefly luciferase, 24 h. inhibition, % at 12.5 µM. 0.52% of 360,000 active. AID 588674, 2011;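 active means mean inhibition of at least 75% with every replicate also reaching 75%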;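 further: 0% = median of neutral control wells and 100% = pilot-screen positive control compound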
EWS-Fli inh: EWS/Fli-driven NR0B1 reporter inhibitors, primary screen, A673 cells, NR0B1 luciferase, luminescence, MLPCN library; viability-normalised; inhibition, % at 12.6 µM; 0.67% of 350,000 active;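 active means mean inhibition of at least 50% after viability correction, with every replicate also passing that limit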;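 further: firefly luciferase signal divided by Alamar Blue viability fluorescence both relative to DMSO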
TRPM1 prom inh: inhibitors of MITF-dependent TRPM1 promoter reporter, primary screen, cell-based, SK-MEL-5, single point, luciferase; SK-MEL-5 TRPM1 promoter luciferase, 24 h; inhibition, % at 12.5 µM; 0.83% of 330,000 active;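 active means mean inhibition across replicates of 60% or more, whatever share of single replicates reaches that level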
The depositor's hits bear a star. An excerpt weighted towards active compounds, which were near 2.2% of everything screened.

`NC(=O)c1sc2nccc(Nc3ccccc3)c2c1N` gave EBV LMP1 NFkB 65*, Shn3 3UTR inh -8 and TRPM1 prom inh -19.
`Cc1ccc(S(=O)(=O)n2c(N)nc3ccccc32)cc1` gave EBV LMP1 NFkB 2, PAX8 inh HTS 13, Shn3 3UTR inh -18, EWS-Fli inh 3 and TRPM1 prom inh 7.
For COCC(=O)N(C[C@@H]1[C@@H](c2ccccc2)[C@H](CO)N1C(=O)NC(C)C)C(C)C the results were LGR2 antag 1, PAX8 inh HTS -2 and EWS-Fli inh 2.
C[C@@H]1CCCCO[C@H](CN(C)Cc2ccc3c(c2)OCO3)[C@@H](C)CN([C@H](C)CO)C(=O)c2cc(NS(=O)(=O)c3cccs3)ccc2O1 was read as LGR2 antag -7, PAX8 inh HTS -12 and EWS-Fli inh -5.
`Cc1c(C#N)c(NC(=O)CCl)n(Cc2ccccc2)c1C` gave EBV LMP1 NFkB -40, PAX8 inh HTS 24, Shn3 3UTR inh 95*, EWS-Fli inh 26 and TRPM1 prom inh 81*.
Screening O=C(Nc1ccc(-c2ccccc2)cc1)[C@@H]1[C@@H](CO)[C@@H]2Cn3c(cccc3=O)[C@H]1N2Cc1ccccc1 returned LGR2 antag 18 and EWS-Fli inh 6.
`COc1cccc(-c2ccc([C@H]3[C@@H](C#N)N(C(=O)c4ccccn4)[C@@H]3CO)cc2)c1` gave LGR2 antag -7, PAX8 inh HTS -77 and EWS-Fli inh -52.
`CSc1ccc(C2NN=C(c3ccccc3)S2)cc1` (configuration not stated) gave LGR2 antag 84*, EBV LMP1 NFkB 33, PAX8 inh HTS -5, Shn3 3UTR inh 37, EWS-Fli inh 44 and TRPM1 prom inh 29.
Screening CCOC(=O)c1c(NC(=O)CSc2ncccn2)sc2c1CC(C)(C)NC2(C)C returned LGR2 antag -18, EBV LMP1 NFkB -16, PAX8 inh HTS 4, Shn3 3UTR inh -2 and TRPM1 prom inh 19.
Screening COc1ccc(NC(=O)N(C)C[C@@H]2OCCCC[C@H](C)Oc3ccc(NS(=O)(=O)c4ccc(Cl)cc4)cc3C(=O)N([C@H](C)CO)C[C@@H]2C)cc1 returned LGR2 antag 5, PAX8 inh HTS 27 and EWS-Fli inh -1.
`CCC(C)(C)c1ccc(OCCCC[n+]2cccc(C)c2)c(C(C)(C)CC)c1` gave EBV LMP1 NFkB 24, PAX8 inh HTS 71*, Shn3 3UTR inh 88*, EWS-Fli inh 0 and TRPM1 prom inh 98*.
Cc1csc(NC(=O)C(C)Oc2ccc(Br)cc2)n1 (configuration not stated) was read as LGR2 antag 10, EBV LMP1 NFkB -3, PAX8 inh HTS 106*, Shn3 3UTR inh 10, EWS-Fli inh -7 and TRPM1 prom inh -7.
`N#CC(c1ccc(Cl)cc1)c1ccc2c(C(F)(F)F)cc(C(F)(F)F)nc2n1` (configuration not stated) gave EBV LMP1 NFkB 52*, Shn3 3UTR inh 89* and TRPM1 prom inh 79*.
`C[C@H](CO)N1C[C@H](C)[C@H](CN(C)C(=O)NC2CCCCC2)OCCCC[C@H](C)Oc2ccc(NC(=O)Nc3ccc(F)cc3)cc2C1=O` gave LGR2 antag 41, PAX8 inh HTS 65* and EWS-Fli inh -1.
Screening CC1C/C(=N\NC(=O)c2ccc([N+](=O)[O-])cc2)CC(C)(C)C1 (configuration not stated) returned LGR2 antag -11, EBV LMP1 NFkB -6, PAX8 inh HTS 15, Shn3 3UTR inh -43, EWS-Fli inh -10 and TRPM1 prom inh 5.
Screening O=c1[nH]c(CSc2ccccn2)nc2c1oc1ccccc12 returned LGR2 antag 80*, EBV LMP1 NFkB 34, PAX8 inh HTS -7, Shn3 3UTR inh -28, EWS-Fli inh 28 and TRPM1 prom inh 10.
For CC(C)CC#Cc1ccc2c(c1)O[C@H](CN(C)Cc1ccccn1)[C@@H](C)CN([C@@H](C)CO)S2(=O)=O the results were LGR2 antag 7, PAX8 inh HTS 61* and EWS-Fli inh 31.
N#Cc1cc2cc3c(cc2nc1SCC(=O)N1CCCC1)OCCO3 was read as EBV LMP1 NFkB -32, Shn3 3UTR inh -78 and TRPM1 prom inh -75.
`Cc1ccc2c(c1)C(=O)N1[C@H]3c4cc(C)ccc4OC[C@@H]3[C@H](c3ccccc3)[C@]1(C)C(=O)N2` gave LGR2 antag 5, EBV LMP1 NFkB 24, PAX8 inh HTS 26, Shn3 3UTR inh 45, EWS-Fli inh 49 and TRPM1 prom inh 19.
Screening Cc1noc(C)c1NC(=O)Nc1ccc2c(c1)C(=O)N([C@@H](C)CO)C[C@H](C)[C@@H](CN(C)S(C)(=O)=O)O2 returned LGR2 antag 10 and EWS-Fli inh -8.
Screening NC(=O)C1CCN(C2=C(NS(=O)(=O)c3ccccc3)C(=O)c3ccccc3C2=O)CC1 returned LGR2 antag -3, EBV LMP1 NFkB -3, PAX8 inh HTS 6, Shn3 3UTR inh 10, EWS-Fli inh -13 and TRPM1 prom inh 32.
C/C(=N\NC(=O)c1nn(C)cc1Br)c1cccc(NC(=O)C(C)(C)C)c1 was read as EBV LMP1 NFkB 2, Shn3 3UTR inh -10 and TRPM1 prom inh -7.
`COc1cc2nc(Nc3ccc(C)c(C)c3)nc(N)c2cc1OC` gave LGR2 antag -12, EBV LMP1 NFkB -10, PAX8 inh HTS -5, Shn3 3UTR inh -24, EWS-Fli inh -3 and TRPM1 prom inh 35.
Screening C[C@@H]1CN([C@H](C)CO)C(=O)c2cc(NC(=O)Nc3ccc(F)cc3)ccc2O[C@@H](C)CCCCO[C@H]1CN(C)C(=O)C1CCCCC1 returned LGR2 antag 7, PAX8 inh HTS 86* and EWS-Fli inh 17.
For O=S(=O)(c1ccccc1F)N1CC[C@@H]2[C@H]1c1cc(-c3cccc(F)c3)ccc1N[C@@H]2CO the results were LGR2 antag 97*, PAX8 inh HTS 100* and EWS-Fli inh 29.
Screening C[C@H]1CN([C@@H](C)CO)C(=O)Cc2cc(NC(=O)Nc3ccc(F)cc3)ccc2O[C@H]1CN(C)Cc1ccc2c(c1)OCO2 returned LGR2 antag 4, PAX8 inh HTS -13 and EWS-Fli inh -12.
